The results in this text go back to ChEMBL document CHEMBL3433997, “St. Jude Leishmania screening dataset” (2016).

Molecules are shown by their SMILES.

The target in the assay is Glucose transporter (Leishmania mexicana) (UniProt O61059). As to the kind of experiment: ST_JUDE_LEISH: Cytotoxicity at 2uM final concentration against transgenic Leishmania Mexicana promastigotes LmGT2 that are glucose transport deficient and complemented with the L. Mexicana glucose transporter 2. Activity is measured by DNA content using SYBR green in vitro. Type of assay: functional.
As to `C(=N\Nc1nccc2sc(-c3cccnc3)cc12)/c1cccnc1`, the inhibition stood at 1.05%.

Regarding `CC(=O)OC[C@H]1O[C@@H](C#Cc2ccccc2)[C@H](OC(C)=O)[C@@H](OC(C)=O)[C@@H]1OC(C)=O`, the inhibition was determined as 0.66%.

For `O=S(=O)(NCCN1CCCC1)c1cccc(-c2ccc(CNCc3ccccc3)cc2)c1`, the inhibition came to 2.83%.

In the case of `CC(C)CCN1CCCN(Cc2ccc(C(=O)Nc3ccc(Cl)cc3)cc2)CC1`, the inhibition was found to be 11.6%.

For `COc1cccc(OC)c1OCCCON1C(=N)N=C(N)NC1(C)C`, the inhibition amounted to 2.31%.

For `Fc1ccc2[nH]c(-c3ccc(-c4ccc(CNCCc5ccncc5)cc4)s3)nc2c1`, the inhibition was 7.86%.

Turning to `CC(C)CNCc1ccc(-c2cccc(CNc3ccc4ncccc4c3)c2)cc1`, the inhibition came out at 2.69%.

For `Cc1cccc(Oc2cccc3[nH]nc(N)c23)c1`, the inhibition was 3.98%.

With `Cc1nc(-c2cccc(C(F)(F)F)c2)n2nc(Nc3ccc(OCCN4CCCC4)cc3)ncc12`, the inhibition stood at 9.22%.

`COc1cccc2cc(C(=O)N[C@@H](CC(C)C)C(=O)NC3CC[C@@H](C)N(C(=O)Nc4ccncc4)CC3=O)oc12` (stereo not given in full): the inhibition came to 3.24%.

On to `Oc1cccc(Nc2nc(NCC3CCCO3)c3ccccc3n2)c1` (stereo not given), for which the inhibition was 9.1%.

Turning to `CC(C)(C)NCCN(Cc1ccc(-c2ccc(C(F)(F)F)cc2)cc1)C(=O)Cn1c(SCc2ccc(F)cc2)nc(=O)c2c1CCC2`, the inhibition was determined as 1.74%.

Consider `O=C(Nc1ccc(OC2CCN(Cc3ccc(F)cc3)C2)c(Cl)c1)c1cccs1` (stereo not given), for which the inhibition came to 0.55%.

For the compound `O=C1OC2(CCN(Cc3cccc(-c4ncc[nH]4)c3)CC2)CN1CCNCc1ccccc1`, the inhibition is -0.76%.

`CN(C)CCOc1ccc(-c2cc(-c3ccnc(N)n3)c(-c3ccc(Cl)c(O)c3)o2)cc1`: the inhibition stood at 2.71%.
